Screening data as filed in PubChem.
KCNQ2 enhance = enhances the rat KCNQ2 potassium channel; O88943; CHO-K1 KCNQ2, FluxOR thallium flux fluorescence; stronger effect = higher value; B-score at 10 µM; 310,000 tested, 0.54% active; AID 2239;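 active = fluorescence ratio B-score at least 3 SD of library B-scores, with initial fluorescence B-score within 3 of them, cut at about 5.3 in these data; same plate scores as AID 2156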;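 also: B-score of peak minus minimum over baseline fluorescence ratio after K+ and Tl+ stimulus; positive B-score means potentiation of KCNQ2 with more thallium influx and brighter signal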
KCNQ2 inh = blocks the rat KCNQ2 potassium channel; O88943; CHO-K1 KCNQ2, FluxOR thallium flux, 20 min; stronger effect = lower value; AID 2156; 310,000 tested, 1.1% active; B-score at 10 µM;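 active = fluorescence ratio B-score at most minus 3 library SDs, with starting brightness B-score within 2 library SDs, cut at about -5.5 in these data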
The depositor's hits bear a star; i = inactive; nt = not tested or not shown. In the library only some 1.6% were active in any assay of this set; here they are far more common.

SMILES | KCNQ2 enhance | KCNQ2 inh
O=C(Nn1c(SCc2ccccc2F)nc2ccsc2c1=O)c1ccccc1 | -6.4 | -6.4*
O=C(COc1ccccc1F)N1CCCc2ccccc21 | 0.68 | i
CCn1c(CC(=O)Nc2ccc(OC)cc2)nnc1SCC(=O)N1CCOCC1 | 0.27 | i
Cc1cc(C)cc(N(CC(=O)N2CCN(c3ccccc3)CC2)S(=O)(=O)c2c(C)noc2C)c1 | -6.5 | -6.5*
COc1ccc(F)cc1S(=O)(=O)NCC(c1ccco1)N1CCc2ccccc2C1 (stereo not given) | nt | i
C=CCn1c(-c2csc(-c3ccccc3)n2)n[nH]c1=S | 0.16 | i
Cc1ccc(-c2nnc(SCc3ccc(C#N)cc3)n2Cc2ccco2)cc1 | nt | i
Cc1c(Cl)cccc1NC(=O)Cn1c(CCC(=O)O)ccc1-c1ccccc1 | nt | i
CN(C)CCCN1c2ccccc2Sc2ccc(C(F)(F)F)cc21 | nt | i
Cc1ccc2[nH]c3c(c2c1)CCCC3NCCO (stereo not given) | nt | i
Cc1ccc(S(=O)(=O)NCC(=O)N2CCN(c3ccc(F)cc3)CC2)cc1 | nt | i
CN(CC(=O)Nc1cc(Cl)cc(Cl)c1)Cc1cccs1 | -5.6 | -5.6*
COc1ccc(Cl)cc1C(=O)NCCN(C)C | 0.4 | i
O=C(NC1CCCC1)C(c1ccccc1)N(Cc1ccc2c(c1)OCO2)C(=O)Cc1cccs1 (stereo not given) | 0.05 | i
CCOc1cc(C(c2c(C)[nH][nH]c2=O)c2c(C)[nH][nH]c2=O)ccc1OC(=O)c1cccc([N+](=O)[O-])c1 | nt | i
CN1CCN(C(=O)c2ccccc2NC(=O)c2cccc(Cl)c2)CC1 | 2.3 | i
COc1ccccc1N1CCN(/N=C\c2ccccc2)CC1 | nt | i
COc1ccc(C(C)=O)cc1Cn1cnc2c(cnn2C)c1=O | nt | i
CN(Cc1ccccc1)C(NC(=O)c1ccccc1)C(Cl)(Cl)Cl (stereo not given) | -5.8 | -5.8*
S=C(Nc1ccccc1Cl)N1CCCC(c2ccccc2)=N1 | -6.5 | -6.5*
CC(C)(O)CC[C@H](OC(=O)c1ccccc1)[C@](C)(O)[C@H]1CC[C@@]2(O)C3=CC(=O)[C@@H]4C[C@@H](O)[C@H](O)C[C@]4(C)C3CC[C@]12C (stereo not given in full) | 0.19 | i
CC(=O)C1=C(O)C(=O)N(c2ccc(Br)cc2)C1c1ccccc1[N+](=O)[O-] (stereo not given) | nt | i
CN(C(=S)NC(=O)/C=C/c1ccc(F)cc1)C1CCCCC1 | nt | i
Cc1c(N=Cc2cc(Br)cc(Br)c2O)cccc1C(=O)O | 9.5* | i
Cc1c(C(=O)N2CCCCC2)c(S(=O)(=O)NCCc2ccc(S(N)(=O)=O)cc2)c(C)n1C | 1 | i
SMILES | KCNQ2 enhance | KCNQ2 inh
COc1ccc(NC(=O)CSc2cn[nH]n2)cc1OC | nt | i
COc1ccc2oc(=O)c(C(=O)OCc3ccccc3)cc2c1 | nt | i
CCOC(=O)C1C(=O)C=C(c2ccc([N+](=O)[O-])cc2)CC1c1ccccc1 (stereo not given) | nt | i
COc1ccccc1OCC(=O)N/N=C1\CCc2ccccc21 | -5.6 | -5.6*
Oc1c(Br)cc(Br)cc1C=Nc1ccc2c(c1)OCO2 | 9.8* | i
Cc1ccccc1OC1C(=O)N(Cc2ccc3c(c2)OCO3)C1c1sccc1C (stereo not given) | -6 | -6*
COc1ccccc1C(=O)NC(=S)Nc1cccc2cc(O)ccc12 | -7.9 | -7.9*
CCOC(=O)c1c(N)sc(C(N)=O)c1C | nt | i
COc1cc(C(=O)NNC(=S)Nc2ccc(S(N)(=O)=O)cc2)cc(OC)c1OC | -6.1 | -6.1*
CC(CC(=O)NCc1ccco1)S(=O)(=O)c1ccc2c(c1)CCN2C(=O)C1CC1 (stereo not given) | nt | i
Cc1csc(N2CCCC2c2nc3cc(Cl)c(N4CCCCC4)cc3n2CCOCCO)n1 (stereo not given) | 1.4 | i
CN(C)c1ccc(S(=O)(=O)NCC(=O)N2CCN(c3ccccc3)CC2)cc1[N+](=O)[O-] | 1.8 | i
Cc1cc(C)c2c(N)c(C(=O)N3CCc4ccccc4C3)sc2n1 | -7.7 | -7.7*
CC(Oc1ccccc1)C(=O)Nc1cccc(-c2nc3ccccc3[nH]2)c1 (stereo not given) | -5.6 | -5.6*
N#CCc1nc(-c2cc3ccccc3oc2=O)cs1 | 0.89 | i
Cc1c(OCC(=O)NCC(O)c2ccccc2)ccc2c3c(c(=O)oc12)CCCC3 (stereo not given) | 1.9 | i
O=C1CC(NCCC2=CCCCC2)C(=O)N1c1cccc(Cl)c1Cl (stereo not given) | nt | i
Cc1ccc(N(C(=O)c2ccccc2Cl)C2=NC(C)CS2)c(C)c1 (stereo not given) | -6 | -6*
CCOc1ccc(Cc2c(Cl)nc(N)nc2Cl)cc1 | nt | i
CCn1c(NCc2cc(Cl)ccc2O)nc2ccccc21 | -5.6 | -5.6*
O=C(Nc1ccc(C(=O)O)cc1)/C(=C\c1ccc2c(c1)OCO2)NC(=O)c1ccco1 | 6.5* | i
COC(=O)c1ccccc1NC(=O)CN1CCc2ccccc2C1 | -7.8 | -7.8*
CCCc1nc(NCc2ccccc2)c(C#N)c2c1CCCC2 | nt | i
O=C(Oc1ccc(Br)cc1C(=O)/C=C/c1ccccc1F)c1ccco1 | -7.2 | -7.2*
Cc1nc(C/C(=N\N)c2ccc(O)cc2O)cs1 | nt | i
SMILES | KCNQ2 enhance | KCNQ2 inh
Cc1ccccc1CC(=O)Nc1ccc(S(=O)(=O)N2CCOCC2)cc1 | nt | i
Cc1ccc(Cl)cc1NC(=O)CN1CCN(S(=O)(=O)N2CCC(C)CC2)CC1 | nt | i
COc1ccc(Cn2c(/C=C/c3ccccc3)nc3ccccc32)cc1 | nt | i
COC(=O)c1ccc(COc2ccccc2/C=C(\C#N)C(=O)Nc2ccc(C)cc2C)cc1 | nt | i
COc1ccc(NC(=O)c2cc3c(Cl)nc4ccccc4c3s2)c(OC)c1 | 0.8 | i
COc1ccc(CCNCC(O)COc2ccc(Cl)cc2)cc1OC (stereo not given) | 1.4 | i
CC(C)(C)NC(=O)NC(=O)CN1CCN(S(=O)(=O)c2ccc3c(c2)OCCO3)CC1 | 0.25 | i
Cc1ccc(C)c(S(=O)(=O)N2CCN(C(=O)Cc3ccc(S(=O)(=O)N4CCOCC4)s3)CC2)c1 | 1 | i
O=C(COc1cccc2ccccc12)N1c2ccccc2CCc2ccccc21 | -7.2 | -7.2*
COc1ccc(Br)cc1C(=O)Nc1ccccc1N1CCCC1 | nt | i
Cc1cc(C)c(NC(=O)CS(=O)CC(=O)NCCN2CCCCCC2)c(C)c1 (stereo not given) | nt | i
COC(=O)C1CCCN1C(=O)COc1ccc(Br)cc1Cl (stereo not given) | 6.6* | i
CCOC(=O)c1nn(C23CC4CC(CC(C4)C2)C3)c2c1C(=O)N(c1ccc(C)cc1)C2=O | -6.8 | -6.8*
CC1(C)CC2CC(C)(CN2C(=S)Nc2ccccc2)C1 (stereo not given) | nt | i
CC(=O)Nc1ccc(S(=O)(=O)NC(C)(C#N)C2CC2)cc1 (stereo not given) | 0.01 | i
COc1ccc(C(CC(=O)c2ccc(C)cc2)C(C#N)C#N)cc1OC (stereo not given) | nt | i
CCn1c(SCc2nc3ccccc3s2)nnc1-c1ccccc1 | nt | i
O=C(N/N=C/c1cccnc1)c1cc(-c2ccc(Br)cc2)nc2ccccc12 | nt | i
CCCn1nc(NC(=O)COC)c2cc3cccc(C)c3nc21 | nt | i
CC(C)(C)CC(=O)N[C@@H](Cc1ccccc1)c1nc2ccccc2[nH]1 | -7.2 | -7.2*
Cc1ccc(SC[C@H](c2ccccc2)N2CCN(CCc3ccccc3)CCC2=O)cc1 | -6.1 | -6.1*
Cc1ccc(S(=O)(=O)N2Cc3ccccc3CC2C(=O)Nc2ccc3c(c2)OCO3)cc1 (stereo not given) | -5.6 | -5.6*
Cc1[nH]n(-c2ccc(Cl)cc2)c(=O)c1/C=N/c1nnc(-c2ccccc2)s1 | 20* | i
COc1ccc(/C=N/NC(=O)c2cccnc2)cc1 | nt | i
C/C(=N\NC(=O)c1cccc2ccccc12)c1ccccn1 | nt | i
